The list is not random: actives were taken first. Their share in the collection is about 5.2%.
Candida biofilm = clotrimazole potentiators killing Candida biofilms, primary screen, with clotrimazole, Alamar Blue | C. albicans biofilm + clotrimazole | inhibition, % at 6 µM | 0.14% of 85,000 active | AID 834, 2007;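 active = inhibition above 20%; inactive = inhibition below 20%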;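 note: preformed 24 hr biofilms exposed to compound for 48 hr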
PostGolgi yeast = phenotypic screen on post-Golgi transport, primary screen | post-Golgi transport phenotypic cell assay | inhibition, % at 10 µM | 0.9% of 98,000 active;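 note: yeast cells grown in 1536-well plates; yeast grown about 18 h at 30C before absorbance read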
PostGolgi ctrl = growth inhibition of yeast control strain, primary screen, counter-screen for post-Golgi transport modulator project; efflux-deficient yeast background strain, growth absorbance A615, 16 h; inhibition, % at 10 µM; 5% of 98,000 active; AID 738, 2007
EphB4 ephrin blk = EphB4-ephrin-B2 interaction antagonists, primary screen, biochemical, TNYL-RAW peptide probe, fluorescence polarization | Ephrin type-B receptor 4 (Homo sapiens), P54760 | EphB4 LBD / TNYL-RAW-Alexa532 peptide | inhibition, % at 7 µM | 0.15% of 97,000 active | AID 720, 2007;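 active = inhibition above the screen-wide mean inhibition plus 3 SD, cut at about 15% in these data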
Each line names hits and unclear results; the compound was inactive in the other large screens; [ ] = another dose, or the depositor's remark. Cut-off read from the data, not from the text of the source, unless noted: active = inhibition above about 30%; inactive = the rest.

COCCNCC(=O)NC12CC3CC(CC(C3)C1)C2	none
CN(C(=O)Cc1ccccc1)n1cnnc1	none (no result: PostGolgi yeast, PostGolgi ctrl)
CCOc1ccc2nc(N3CCC(C(=O)N4CCN(c5ncccn5)CC4)CC3)sc2c1	none (no result: PostGolgi yeast, PostGolgi ctrl, EphB4 ephrin blk)
CCN(CC)C(=O)C(Cc1ccccc1)N1C(=O)c2ccccc2C1=O (stereo not drawn)	none (no result: Candida biofilm)
COc1ccc(-c2cc(C(=O)N/N=C/c3ccc(OC)c(COCC(F)(F)C(F)F)c3)c3ccccc3n2)c(OC)c1	none (no result: Candida biofilm)
CCCn1c(=S)[nH]c2cc(C(=O)N3CCc4ccccc43)ccc2c1=O	PostGolgi ctrl 102.9
C/C=C/c1ccc(OCCCCn2cncn2)c(OC)c1	PostGolgi ctrl 31.1
CCOC(=O)Cc1csc(SCc2nc3ccccc3c(=O)[nH]2)n1	none
Cc1cc(NCCCN2CCOCC2)n2nc(C)c(-c3ccccc3)c2n1	none
CC(C)(C)c1ccc(S(=O)(=O)CC(O)CSc2nc3c(cc2C#N)CCCC3)cc1 (stereo not drawn)	none
O=C(NC12CC3CC(CC(C3)C1)C2)N1CCN(c2nc(-c3ccccc3)cs2)CC1	PostGolgi ctrl 42
CC(=O)N1N=C(c2cccc([N+](=O)[O-])c2)OC1c1ccc(Cl)cc1Cl (stereo not drawn)	PostGolgi ctrl 34 (no result: Candida biofilm)
C/C(CCC12CC3CC(CC(C3)C1)C2)=N\NC(N)=S	PostGolgi yeast 85.9, PostGolgi ctrl 44.8
CCn1c(COc2cccc3cccnc23)nnc1SCC(=O)O	none
CNc1nc(SCc2ccc(C)cc2)nc2c1CCCC2	PostGolgi ctrl 33 (no result: Candida biofilm)
c1ccc(-c2csc(N3CCOCC3)n2)cc1	none
CC1CCN(c2cc(C#N)c(C#N)cc2[N+](=O)[O-])CC1	PostGolgi ctrl 76.4 (no result: Candida biofilm)
COc1ccc(N2CCN(C(CNS(=O)(=O)c3cccs3)c3cccnc3)CC2)cc1 (stereo not drawn)	none
CCOC(=O)N1CCC(N(C(=O)Nc2ccccc2)C(C)CC)CC1 (stereo not drawn)	none
CC(C)=CC1C=C(C)C(C)C2C(=O)NNC(=O)C12 (stereo not drawn)	none
CCOC(=O)/C(=C\c1ccccc1)C(=O)c1cc(C(C)=O)c(Nc2ccccc2)s1	PostGolgi ctrl 59.9
O=C(N/N=C1/C(=O)c2cccc3cccc1c23)c1ccc(Cl)cc1	PostGolgi yeast 37.3, EphB4 ephrin blk 24.9 (no result: Candida biofilm)
CC1(C)Cc2ccccc2-c2nnc(-c3ccc4ccccc4n3)n21	none (no result: PostGolgi yeast, PostGolgi ctrl)
COc1cccc(C2C3=C(N=C4SCC(=O)N42)c2ccccc2CC3)c1OC (stereo not drawn)	PostGolgi ctrl 40 (no result: Candida biofilm)
Cc1ccc2c(c1)c1c3n2CC(=C2C(=O)OC(C)(C)OC2=O)NC3CCC1 (stereo not drawn)	PostGolgi ctrl 51
CCOC(=O)c1cc(C)n(-c2ccc(OC)c(OC)c2)c1C	none (no result: EphB4 ephrin blk)
CCCCc1ccc(NC(=O)COCC)cc1	none
O=C(CS(=O)(=O)c1c[nH]c2ccccc12)Nc1ccc2c(c1)OCCO2	none
O=C(Nc1ccccc1)/C(=C/c1ccccc1)c1ccccc1	PostGolgi ctrl 40.3 (no result: Candida biofilm)
CN1CCCC1CCNC1C2CC3CC(C2)CC1C3 (stereo not drawn)	none (no result: Candida biofilm)
Cc1ccc(CSc2nc3ccccc3cc2C=O)cc1	PostGolgi yeast 74.6, PostGolgi ctrl 38.5 (no result: Candida biofilm)
CC1CCCCN1c1cc(C#N)c(C#N)cc1[N+](=O)[O-] (stereo not drawn)	PostGolgi ctrl 43.4 (no result: Candida biofilm)
O=C(Nc1ccc(N2CCOCC2)cc1)c1cc2ccccc2o1	none (no result: EphB4 ephrin blk)
O=C(CSc1nc2ccccc2o1)NCCOc1ccccc1	none
CCOC(=O)Cn1cc(C=O)c2ccccc21	PostGolgi yeast 42.1
FC(F)(F)c1cccnc1N1CCN(c2ncnc3nc[nH]c23)CC1	Candida biofilm 29.0 (no result: EphB4 ephrin blk)
Cc1ccccc1-c1nc2ccccc2c(=O)n1/N=C/c1ccccc1[N+](=O)[O-]	PostGolgi ctrl 47 (no result: Candida biofilm)
Cc1cc(NCCC(C)C)n2nc(C)c(-c3ccccc3)c2n1	PostGolgi ctrl 53
Cn1c(SCc2c(Cl)cccc2Cl)nc(C(F)(F)F)cc1=O	none (no result: Candida biofilm)
CCCCCn1c2nc3ccccc3nc2c2c(=O)n(CC3CCCO3)c(C)nc21 (stereo not drawn)	none (no result: PostGolgi yeast, PostGolgi ctrl, EphB4 ephrin blk)
O=C(CC(O)(c1ccccc1)C(F)(F)F)c1cccs1 (stereo not drawn)	EphB4 ephrin blk 31[fluorescence artefact?]
Cc1cc(C)nc(/N=c2/ssnc2Cl)c1	PostGolgi yeast 64, PostGolgi ctrl 54
COc1cc2oc3ccccc3c2cc1N(CC(=O)N1CCCCC1)S(=O)(=O)c1ccc(C)cc1	PostGolgi ctrl 43 (no result: Candida biofilm)
CCCc1nc(SCC(=O)N2CCCc3ccccc32)c2c(=O)n(C)c(=O)n(C)c2n1	PostGolgi yeast 49, PostGolgi ctrl 37 (no result: Candida biofilm)
Cc1nc(SCC(=O)NCc2ccco2)c2c(C)c(C)sc2n1	none
CC(=O)N(/N=C1\Sc2ccccc2C1=O)c1ccc(C)cc1C	PostGolgi ctrl 48
COCc1nc2ccccc2n1Cc1ccccc1	none
CCc1nc(N)c(C#N)c(-c2ccccc2OC)c1C	PostGolgi yeast 31.0
